Our source for the growth values is PubChem BioAssay (NCI).

What all share (experiment): NCI-60 one-dose screen, 48 h (100 = growth as untreated, 0 = no growth, -100 = all killed)
Details in all cases: 10 µM

The subject of assay [1] is NCI-H23 lung.
Assay [2] concerns NCI-H226 lung.
Assay [3] has as its system HOP-62 NSCLC.
Assay [4] deals with NCI-H460 lung.
For assay [5], the system named is HOP-92 NSCLC.
Assay [6] relates to NCI-H522 lung.
The subject of assay [7] is A549/ATCC NSCLC.
In assay [8] the test system is 786-0 renal.
Assay [9] has as its system COLO 205 colon.

This is part of a sample that, as a whole, favours compounds with a hit. Of some 83,000 tested, about 20% had one in any assay.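 A percent growth of 40 corresponds to 60% growth inhibition; 0 means no net growth; -100 means all cells died. Active threshold: below 10.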 A number with no mark means an inactive call. The source made the active and inactive calls.

Regarding `O=C(CCCSc1nc(-c2ccccc2)cc(-c2ccc(Cl)cc2)n1)NO`, the growth in [1] is 9.38% (active); in assay [2], 10.6%; in assay [3], 12.5%; in assay [4] it was -9.81% (active); in assay [5], 32.9%; in assay [6], 7.31% (active). Also, the values for the growth in [7], in [8] and in [9] were 5.6% (active), 9.83% (active) and 10.1%, respectively.

In the case of `COc1ccc(N=Nc2cc(OC)c(OC)c(OC)c2)cc1`, the growth was 77.3% in [1]; 92.4% in [2]; 66.9% in assay [3]; 87.5% in assay [4]; 79.4% in assay [5]; 57% in assay [6]. The growth in [7] was 73%; in assay [8], 98.2%.

With `O=C1/C=C/[C@@H](O)[C@@H]2C[C@@H](O)C[C@H]2/C=C/CCC[C@H](CCc2ccc(NC(=S)Nc3ccc4c(c3)C(=O)OC43c4ccc(O)cc4Oc4cc(O)ccc43)cc2)O1`, the growth is 4.65% (active) in assay [1]; 17.4% in [2]; 25% in assay [3]; 15.4% in assay [4]; -4.85% (active) in assay [5]; -31% (active) in [6]. The growth in assay [7] is 17.3%.

With `O=C1/C=C/[C@@H](O)[C@@H]2C[C@@H](O)C[C@H]2/C=C/CCC[C@H](C(F)(F)F)O1`, the growth in [1] is -30.8% (active); in assay [2] it was -46.7% (active); in [3] it was 33%; in [4] it was 59.2%; in assay [5], -2.27% (active); in assay [6] it was -27.6% (active). The growth is 33.4% in [7], -11.6% (active) in assay [8] and -44.6% (active) in assay [9].

Consider `Cc1ccc(Cl)cc1NC(=O)CCl`, for which the growth in [1] was 74.2%; in assay [2], 99.4%; in [3], 108%; in assay [4], 98.4%; in [5], 92.1%; in assay [6], 55.6%. Besides, the growth was 89.9% in assay [7], 81.2% in assay [8] and 110% in assay [9].

On to `Cc1cc(Br)nnc1Br`, for which the growth was 106% in assay [1]; 87.2% in assay [2]; 91.8% in assay [3]; 117% in [4]; 128% in [5]; 110% in assay [6]. The growth was 109% in [7], 104% in assay [8] and 100% in [9].

With `CCOC(=O)c1cc(C(=O)c2ccc(Cl)cc2)n2ccc(-c3cc[n+](CC(=O)c4ccc(OC)cc4)cc3)cc12`, the growth in assay [1] was 88.2%; in assay [2] it was 102%; in [3] it was 87.7%; in [4] it was 3.93% (active); in assay [5], 67.8%; in [6] it was 70.8%. The values for the growth in assay [7], in assay [8] and in assay [9] were 32.2%, 9.1% (active) and 42.8%, respectively.

Regarding `O=C1/C=C/[C@@H](O)[C@@H]2C[C@@H](O)C[C@H]2/C=C/CCC[C@@H](C(F)(F)F)O1`, the growth is 81.4% in [1]; 59.9% in [2]; 99.3% in assay [3]; 104% in assay [4]; 99.4% in assay [5]; 88% in assay [6]. In addition, the growth in [7] was 99.3%; in [8] it was 92.6%; in assay [9], 22%.

For `C=CCSC(CC)(CC)C(=O)NC`, the growth was 99.4% in assay [1]; 97.8% in [2]; 102% in assay [3]; 103% in [4]; 106% in assay [5]; 86.5% in [6]. The growth in assay [7] is 94.9%; in assay [8], 104%; in [9] it was 120%.

With `COc1cc2c(Nc3ccc(S(N)(=O)=O)cc3)ncnc2c(OC)c1OC`, the growth in [1] was 96.7%; in assay [2], 84.9%; in assay [3], 92.3%; in [4], 105%; in assay [5], 85.9%; in [6], 89.4%. The results for the growth in assay [7], in [8] and in assay [9] were 102%, 121% and 89.2%, respectively.

For `OCC1OC2C(NC(=S)N2c2ccccc2)C(O)C1O` (configuration not stated), the growth was 102% in [1]; 95.5% in [2]; 101% in assay [3]; 105% in [4]; 90.5% in assay [5]; 104% in assay [6]. The growth is 93.9% in assay [7], 110% in assay [8] and 105% in [9].

With `COc1ccc(/C(C#N)=C/c2cccc(OC)c2OC)cc1`, the growth in assay [1] is 80%; in assay [2], 89%; in [3], 88%; in assay [4], 108%; in assay [5], 86.4%; in assay [6] it was 58.8%. The growth was 67.5% in [7], 93.8% in assay [8] and 88.8% in assay [9].

Turning to `COc1ccc2nc(-c3ccc(Cl)cc3)cc(-c3nnc(SC/C(=N\O)c4ccccc4)n3-c3ccccc3)c2c1`, the growth was 92.9% in [1]; 82.5% in assay [2]; 109% in assay [3]; 86.9% in assay [4]; 95.4% in assay [5]; 82.7% in assay [6]. Moreover, the growth was 63.1% in assay [7], 88.1% in assay [8] and 98.7% in assay [9].

For `Cc1[nH]c2ccccc2c1/C=N/Nc1ncnc2sc3c(c12)CCN(CC(=O)OC(C)(C)C)C3`, the growth is 91.6% in assay [1]; 98% in [2]; 92.4% in assay [3]; 98.3% in [4]; 61.2% in assay [5]; 58.4% in [6]. Besides, the growth in [7] is 65%; in assay [8] it was 47.1%; in assay [9], 63.4%.

As to `CCCCN(CCCC)C(=O)[C@H](CC)[C@@H]1CC[C@@H](C)[C@@H]([C@H](C)[C@@H](O)[C@@H](C)C(=O)[C@H](CC)C2O[C@]3(C=C[C@@H](O)[C@]4(CC[C@@](C)([C@H]5CC[C@](O)(CC)[C@H](C)O5)O4)O3)[C@H](C)C[C@@H]2C)O1` (some centres not stated), the growth in [1] is -11.8% (active); in [2] it was -2.42% (active); in assay [3] it was 7.81% (active); in assay [4], -4.44% (active); in assay [5] it was -25.6% (active); in assay [6], -18.4% (active). The growth in [7] was 9.11% (active); in assay [8], 17.4%; in [9], -77.6% (active).
